# Assay outcomes deposited in PubChem BioAssay by several laboratories.
# BCLXL inh: inhibitors of human Bcl-xL, primary screen, biochemical, fluorescence polarization, HTS. inhibition, % at 10.9 µM. GST-Bcl-xL / FITC-Bim BH3 peptide fluorescence polarization. AID 2129, 2009. Bcl-2-like protein 1 (Homo sapiens), Q07817. actives 0.7% (n = 320,000);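 active = inhibition above the mean of all tested compounds plus 3 SD, cutoff set per campaign, cut at about 30% in these data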;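 note: 0% = DMSO wells and 100% = unlabeled Bim-BH3 peptide competitor; inhibitors lower millipolarization by displacing the labeled peptide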
# GLD-1 RNA inh: GLD-1/TGE RNA complex disruptors, primary screen, biochemical, fluorescence polarization. actives 0.44% (n = 320,000). purified GLD-1 + fluorescein TGE RNA. inhibition, % at 5.96 µM. AID 2280, 2010;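 active = percent inhibition above a per-plate cutoff, the plate mean of test compounds plus 3 SD, cut at about 30% in these data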;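 note: 0% = DMSO wells with GLD-1 and probe and 100% = wells lacking GLD-1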
# Target sequence (Q17339 whole entry, looked up): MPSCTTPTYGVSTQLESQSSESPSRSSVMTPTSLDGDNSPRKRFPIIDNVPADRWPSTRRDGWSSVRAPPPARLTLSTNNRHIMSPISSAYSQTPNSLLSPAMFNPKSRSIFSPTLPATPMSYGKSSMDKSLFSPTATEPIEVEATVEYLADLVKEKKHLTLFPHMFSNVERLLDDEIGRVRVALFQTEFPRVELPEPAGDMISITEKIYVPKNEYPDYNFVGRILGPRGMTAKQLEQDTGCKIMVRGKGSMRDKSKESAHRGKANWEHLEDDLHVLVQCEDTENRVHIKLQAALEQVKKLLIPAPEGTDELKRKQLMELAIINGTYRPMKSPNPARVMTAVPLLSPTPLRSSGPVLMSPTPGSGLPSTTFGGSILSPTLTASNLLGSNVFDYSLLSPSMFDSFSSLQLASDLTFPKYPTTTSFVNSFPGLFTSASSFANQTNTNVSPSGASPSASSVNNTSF
# Mcl1-Noxa inh: Mcl-1/Noxa binding inhibitors, primary screen, biochemical, TR-FRET, 1536-well; actives 1.5% (n = 220,000); TR-FRET Mcl-1/Noxa peptide binding, 2 h; inhibition, % at 21.7 µM;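 active = compounds that cut the protein-peptide binding signal by more than 50% relative to plate controls in a single-dose test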;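 note: His-tagged Mcl-1 with rhodamine Noxa BH3 peptide and terbium anti-His antibody; 0% = Mcl-1 plus Noxa peptide wells and 100% = peptide-only wells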
# Bim-Mcl-1: inhibitors of Bim peptide binding to Mcl-1, primary screen, biochemical, bead-based flow cytometry, multiplex. Bim peptide-Mcl-1 binding. inhibition, % at 10 µM. actives 0.1% (n = 190,000). AID 1009, 2008; in the data active = inhibition above about 40%;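 note: 0% = no compound tracer wells and 100% = peptide blocker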
# Mcl1-Bid inh: Mcl-1/Bid binding inhibitors, primary screen, biochemical, TR-FRET, 1536-well | Induced myeloid leukemia cell differentiation protein Mcl-1 (Homo sapiens), Q07820 | TR-FRET Mcl-1/Bid-Dy647 peptide binding | inhibition, % at 21.7 µM | actives 0.97% (n = 220,000);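 active = compounds that cut the binding signal by more than half at the single screening dose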;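 note: His-tagged Mcl-1 with europium anti-His antibody binding Bid BH3 peptide; 0% = Mcl-1 plus peptide wells and 100% = peptide-only wells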
# MCL1 BIM primary: inhibitors of MCL1 binding to BIM-BH3, primary screen, biochemical, fluorescence polarization. AID 2057, 2009. inhibition, % at 10.9 µM. Induced myeloid leukemia cell differentiation protein Mcl-1 (Homo sapiens), Q07820. GST-MCL1 / FITC-Bim-BH3 fluorescence polarization. actives 0.68% (n = 320,000);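 active = inhibition above the mean inhibition of all tested compounds plus 3 SD, set per campaign, cut at about 40% in these data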;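 note: 0% = DMSO wells and 100% = unlabeled Bim-BH3 peptide control; higher means more loss of mP so more displacement of Bim peptide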
# Numbers without * were called inactive; . = no result shown. A selection: hits, their analogues and other compounds. The true share with any hit is near 2.3%.
SMILES,BCLXL inh,GLD-1 RNA inh,Mcl1-Noxa inh,Bim-Mcl-1,Mcl1-Bid inh,MCL1 BIM primary
CCSc1sccc1C1C(C#N)=C(N)N(c2cccnc2)C2=C1C(=O)CCC2 (stereo unspecified),31*,12,19,-1,-3,31
O=c1[nH]c2ccccc2nc1C(F)(F)C(F)F,2,3,12,0,63*,-7
Cc1ccccc1-n1nnnc1SCC(=O)c1c(N)n(C)c(=O)n(C)c1=O,-7,-3,54*,.,-40,-12
C=CCOc1ccc(Br)cc1CNCCCN1CCOCC1,2,0,57*,-3,33,7
Cn1c2c(c(=O)n(C)c1=O)C1c3cc(Cl)ccc3OCC1CO2 (stereo unspecified),7,-1,2,0,96*,3
O=C(Nc1cnn(C23CC4CC(CC(C4)C2)C3)c1)c1cnn2c(C(F)(F)F)cc(-c3ccco3)nc12,5,0,31,0,79*,-2
O=C(Cc1ccsc1)NNC(=O)c1ccccc1O,2,6,.,.,.,8
O=C1CCC(c2ccc(-n3ccnc3)cc2)=NN1,-2,4,.,.,.,-9
O=C(O)CCc1nc(-c2cccs2)no1,0,10,84*,-5,-5,6
O=C(Nc1ccon1)Nc1cccc(Cl)c1Cl,0,4,.,.,.,2
Cc1ccc(Nc2nc(-c3sc(NC(=O)c4cccc(Cl)c4)nc3C)cs2)cc1,-10,-9,30,-4,-55,-17
Cc1cc(-c2nnc3n2N=C(c2ccc(-c4ccccc4)cc2)CS3)n[nH]1,-1,9,4,7,7,-2
CCOC(=O)CCCCCNC(=O)c1ccc(F)cc1F,4,4,.,.,.,6
NS(=O)(=O)c1ccc(CCNC(=O)C(=O)c2c[nH]c3ccccc23)cc1,4,2,7,-4,99*,14
O=c1nc(/C=C/c2cccn2-c2ccc([N+](=O)[O-])cc2)cc(C(F)(F)F)[nH]1,-44,-23,57*,0,-63,-47
O=C(NC1CCCC1)C(c1ccccn1)N(C(=O)c1csnn1)c1ccc(F)cc1 (stereo unspecified),6,-1,.,.,.,6
Cc1ccc(C2C3=C(CCCC3=O)Nc3[nH]c(=S)[nH]c(=O)c32)cc1 (stereo unspecified),8,3,12,-2,-17,-3
COc1ccccc1CNC(=O)c1cc(S(=O)(=O)N2CCCCC2)c[nH]1,-1,1,.,.,.,-3
O=C(N/N=C/c1sc2ccccc2c1O)c1cccc2ccccc12,-20,-44,-13,-6,-34,-40
CN1CCN(c2ccc(NC(=O)COc3ccccc3Cl)cc2)CC1,-1,-4,9,0,63*,-9
O=C(/C=C/c1ccco1)Nc1cccc2cccnc12,51*,30,32,4,-34,37
O=C(O)CCN1C(=O)/C(=C/c2ccc(-c3nc4ccccc4s3)o2)SC1=S,10,-13,104*,9,94*,15
COc1ccc(N2CCC(CNC(=S)Nc3c(C)cc(C)cc3C)C2)cc1 (stereo unspecified),11,-4,5,.,-80,10
CC(C)(C)OC(=O)N1CCN(C(=O)Nc2ccc3c(c2)OCCO3)CC1,4,-1,6,3,-22,1
CCOC(=O)C1CCN(CC(=O)N2C(C)CCCC2C)CC1 (stereo unspecified),-1,4,30,-1,65*,-4
SMILES,BCLXL inh,GLD-1 RNA inh,Mcl1-Noxa inh,Bim-Mcl-1,Mcl1-Bid inh,MCL1 BIM primary
COc1ccc(C2(C)NC(=O)N(CC(=O)NCCC3=CCCCC3)C2=O)cc1OC (stereo unspecified),-6,1,6,-1,84*,-21
C#Cc1ccc([C@@H]2C=C(C(=O)N3CCN(Cc4ccc5c(c4)OCO5)CC3)O[C@H](OCCCCO)C2)cc1,1,4,-1,0,84*,2
O=C(Nc1cc(Cl)ccc1Cl)c1ccco1,-3,-6,.,.,.,-2
COc1cc(C=Nc2cccc(C)c2)c(O)c([N+](=O)[O-])c1,6,5,39,53*,-81,13
C=CCN1C(=O)/C(=C2/Sc3ccccc3N2CC)SC1=S,11,-3,.,.,.,4
Cn1c(N)c(C(=O)COC(=O)Cc2ccc(Cl)c(Cl)c2)c(=O)n(C)c1=O,.,2,.,.,.,.
COC(CNC(=O)C1CCN(S(=O)(=O)c2ccc3nc4c(c(C(=O)O)c3c2)CC(C)CC4)CC1)OC (stereo unspecified),31*,5,.,.,.,33
O=C(O)CC12CSc3[nH]c(=O)sc3C1c1ccccc1OC2=O (stereo unspecified),1,5,-4,0,66*,7
CCOc1ccc2ccccc2c1/C=N/NC(=O)c1ccncc1,0,-4,.,.,.,-1
Cc1ccc(C)c(NC(=O)CN(C)C(=O)c2cc3ccccc3oc2=O)c1,.,-1,.,.,.,.
COc1ccc(/C=N/NC(=O)c2ccc(NC(=O)c3cccc([N+](=O)[O-])c3)cc2)c(OC)c1,-1,3,67*,0,28,10
COc1cc(/C=N/Nc2ccccc2[N+](=O)[O-])cc(OC)c1O,18,1,58*,2,-13,26
CCN1C(=O)[C@H]2[C@@H](c3ccc(-c4cccc(Cl)c4)c(OC)c3)N[C@@](CC(C)C)(C(=O)OC)[C@H]2C1=O,2,3,.,.,.,0
CCN(CC)C(=O)C1CCCN(c2ccc([N+](=O)[O-])cc2/C=N/NC(=O)c2cccc([N+](=O)[O-])c2)C1 (stereo unspecified),4,1,33,0,63*,7
C=CCn1c(NS(=O)(=O)c2ccccc2)c(S(=O)(=O)c2ccc(C)cc2)c2nc3ccccc3nc21,22,10,22,-13,-13,10
CCCCn1c(N)c(NCc2ccccc2OC)c(=O)[nH]c1=O,15,21,-7,2,-82,17
CC(C)OC(=O)C[N+](C)(C)CCN1C(=O)C2C(c3ccccc3)C=CC(c3ccccc3)C2C1=O (stereo unspecified),0,55*,0,1,-14,14
CC[C@H](C)[C@H](NS(=O)(=O)c1ccc(C)cc1)C(=O)N1CCC(C(=O)N[C@H](C(=O)O)C(C)C)CC1,41*,6,15,-1,0,22
